Screens (PubChem)
MazEF act – activators of E. coli MazEF toxin-antitoxin RNase, primary screen, biochemical, fluorescence, uHTS | Endoribonuclease toxin MazF (Escherichia coli (strain K12)), P0AE70 | FAM/BHQ RNA-DNA oligo cleavage fluorescence, 5 h | activation, % at 20 µM | 0.32% of 350,000 active | AID 504720, 2011; in the data active = activation above about 50%
Y pestis TopoI – Yersinia pestis topoisomerase I inhibitors, primary screen, biochemical, cleavage product accumulation, plate reader, single point; DNA topoisomerase I (Yersinia pestis CO92); Y. pestis Topo-I cleavage product accumulation; activity, % at 10 µM; 0.064% of 360,000 active; in the data active = activity above about 50%, passing the limit was not always enough
Mtb BioA inh – M. tuberculosis BioA enzyme inhibitors, primary screen, biochemical, plate reader, single point, HTS; purified M. tuberculosis BioA enzyme; 0.096% of 360,000 active; inhibition, % at 9.99 µM; AID 602481, 2012; 7,8-diaminopelargonic acid synthase BioA (Mycobacterium tuberculosis); in the data active = inhibition above about 40%
TcdB GH inh – TcdB glycohydrolase inhibitors, primary screen, biochemical, single point, plate reader. 0.24% of 350,000 active. TcdB glycohydrolase enzymatic assay. inhibition, % at 9.99 µM. AID 652162, 2013; in the data active = inhibition above about 10%
FadD28 binding – inhibitors of FadD28 bisubstrate probe binding, primary screen, biochemical, fluorescence polarization, single point. Mycobacterium tuberculosis FadD28 fatty-acid-AMP ligase. inhibition, % at 12.5 µM. AID 588549, 2011. 0.22% of 360,000 active; in the data active = inhibition above about 8.5%, passing the limit was not always enough
DUSP3 inh – VHR1 phosphatase inhibitors, primary screen, biochemical, absorbance, uHTS; Dual specificity protein phosphatase 3 (Homo sapiens), P51452; recombinant VHR phosphatase, pNPP absorbance; inhibition, % at 13.3 µM; 0.52% of 290,000 active; AID 1654, 2009; in the data active = inhibition above about 50%
An asterisk follows results filed as active; / = no result shown. Hits are enriched below; roughly 1% of the tested compounds scored in any of these assays.

SMILES	MazEF act	Y pestis TopoI	Mtb BioA inh	TcdB GH inh	FadD28 binding	DUSP3 inh
O=C(NCC1CCN(Cc2ccc(F)cc2)CC1)Nc1cc(F)ccc1F	12	-7	5	1	-3	-16
Cc1cc([N+](=O)[O-])c2[nH]c(C(=O)N/N=C/c3ccccc3C(=O)O)c(-c3ccccc3)c2c1	-5	11	0	/	-4	90*
COc1cc2c(C#N)c(N3CCOCC3)nc(N)c2c(N)n1	20	6	-1	/	0	-1
Cc1ccc(C)c(Nc2nc3c(S(=O)(=O)c4ccccc4)nnn3c3ccccc23)c1	135*	5	/	1	-1	3
CO[C@H]1CN(C)C(=O)c2ccc(NC(=O)Nc3cc(F)ccc3F)cc2OC[C@H](C)N(C(=O)c2ccccn2)C[C@@H]1C	/	/	/	0	/	/
CO[C@@H]1CN(C)C(=O)c2ccc(NC(=O)C3CC3)cc2OC[C@@H](C)N(C(=O)c2ccccc2F)C[C@@H]1C	/	/	/	0	/	/
CCCNC(=O)N1CC2(C1)CN(C(=O)COC)[C@H](CO)c1[nH]c3cc(OC)ccc3c12	/	/	/	0	/	/
CC[C@H](C)[C@@H]1NC(=O)c2cc([N+](=O)[O-])cc(I)c2NCC[C@@H](C(N)=O)NC(=O)[C@H](CCCN=C(N)N)NC1=O	16	/	/	10*	/	-4
O=C(N/N=C/c1c[nH]c2ccccc12)c1cc(Br)ccc1O	1	-19	9	0	29*	2
CCOc1cc(/C=N\n2nnnc2N)ccc1O	9	0	1	23*	-3	20
CC(C)C(=O)Nc1cccc(COc2ccc(CN(Cc3ccccc3)C(=O)OC(C)(C)C)cc2)c1	2	53*	0	1	1	/
Cc1cc(NC(=O)/C(C#N)=C\c2ccc(-c3ccc(SC(F)F)cc3)o2)n(-c2ccccc2)n1	432*	0	/	-1	-6	/
CC(=O)Nc1n[nH]c(=S)s1	-12	0	/	18*	-3	/
CCN(CC)c1ccc(N)cc1	99*	-19	0	/	-1	/
O=c1[nH]nc(CNc2ccc(O)cc2)c2ccccc12	444*	-8	-2	/	3	6
O=C(c1cccnc1)N1CCCCN2[C@H](CO)[C@H](c3ccc(C#Cc4ccccc4)cc3)[C@@H]2C1	/	/	4	/	/	/
O=C(O)C[C@H]1C=C[C@@H](NC(=O)Nc2ccccc2)[C@@H](CO)O1	/	/	5	0	/	/
CC(=O)C1=C(C)Nc2ncnn2C1c1cccc(OCc2ccccc2)c1 (stereo not given)	4	-5	-1	3	-1	53*
Cc1noc(/C=C/c2ccco2)c1S(=O)(=O)N1CCC(C(=O)NC(C)c2ccccc2)CC1 (stereo not given)	-2	44	-1	0	-2	50*
O=C(O)c1ccc(N/N=C/c2ccc(-c3cccc(Cl)c3)o2)cc1	-10	-14	4	-1	9.9*	-4
O=C(CC1CC1)N[C@H]1C[C@@H]2O[C@H](CO)CC[C@@H]2O[C@@H]1CCc1ccc(C#Cc2ccccc2)cc1	/	/	/	1	/	/
N#CC1(C#N)CC(C=O)=C(N)C1(C#N)CC(=O)c1ccc(F)cc1 (stereo not given)	154*	12	-8	/	-3	21
COc1ccc2c3c(n(C)c2c1)[C@@H](CO)N(C(=O)Nc1ccc(F)cc1)CC31CCN(C(=O)NC2CCCC2)CC1	/	/	/	0	/	/
N#Cc1ccccc1NC(=O)c1ccccc1OCC(=O)Nc1ccc2c(c1)oc1ccccc12	-12	-5	1	2	-2	/
CCn1c(=S)[nH]c2c(=O)n(C)c(=O)n(C)c21	4	9	0	46*	-2	/
SMILES	MazEF act	Y pestis TopoI	Mtb BioA inh	TcdB GH inh	FadD28 binding	DUSP3 inh
Cc1ccc2nc(N3C(=O)C(O)=C(C(=O)c4ccco4)C3c3cccs3)sc2c1 (stereo not given)	110*	11	/	/	-15	8
CC(=O)N(C)C[C@@H]1Oc2cc(C3=CCCC3)ccc2S(=O)(=O)N([C@H](C)CO)C[C@H]1C	/	/	1	1	/	/
CCCCn1c(NC(=O)c2ccc(Br)o2)c(C(=O)OCC)c2nc3ccccc3nc21	80*	9	/	0	-4	39
COc1ccc(CNS(=O)(=O)c2ccc(-c3cc(C)no3)cc2)cc1	-7	-10	-7	1	-1	60*
O=c1c2ccccc2nc2c3ccccc3c(NCc3cccnc3)nn12	-6	1	/	-1	0	26
N#CCCn1cc(/C=C(\C#N)c2nc3ccccc3s2)c(-c2ccc(F)cc2)n1	53*	-5	-1	/	-3	-14
CCN1[C@@H]2c3ccc(-c4ccccc4OC)c(=O)n3C[C@H]1[C@H](CO)[C@H]2C(=O)N[C@@H](C)c1ccccc1	/	/	2	0	/	/
CC(C)NC(=O)NCC[C@@H]1CC[C@H](NS(=O)(=O)c2ccc(-c3ccccc3)cc2)[C@@H](CO)O1	/	/	1	-2	/	/
Cc1ccccc1CN1CCC(n2nccc2NC(=O)c2ccc3c(c2)OCO3)CC1	-4	11	0	1	-1	-7
O=C1/C(=C/c2ccc(O)c(O)c2)SC(=S)N1Nc1ccccc1	6	-24	/	/	-5	34
CCCNC(=O)N1CC2(CCN(Cc3cccnc3)CC2)c2c(n(C)c3cc(OC)ccc23)[C@@H]1CO	/	/	/	1	/	/
CC(C)NC(=O)Nc1ccc2c(c1)C(=O)N([C@H](C)CO)C[C@H](C)[C@H](CN(C)S(C)(=O)=O)OCCCC[C@H](C)O2	/	/	-1	0	/	/
COc1ccc(-c2cn(CC[C@H]3CC[C@H](NC(=O)CCN4CCCCC4)[C@H](CO)O3)nn2)cc1	/	/	1	0	/	/
CCOC(=O)CSc1nc2ccccc2c(=O)n1CC1CCCC1	0	58*	0	/	-1	26
O=C(COC(=O)c1ccc2c(c1)OCCO2)Nc1cc(Cl)ccc1Cl	53*	-7	-2	/	-1	18
